Data taken from the supplement of paper PMC10849652.
About 7,900 targets were measured; listed, in parts, are those with a hit and a random draw of the rest. About 0.6% of all pairs of compound and target were hits.

Legend:
Experiment in all cases: log2 fold change, soluble protein after heating vs DMSO (PISA); higher = thermal stabilisation; K562 cells, 10 uM, 30 min; active = over 0.2 and 3.5 SD of the protein, either way, in both replicates (recomputed)
filanesib = compound: CON(C)C(=O)N1N=C(c2cc(F)ccc2F)S[C@@]1(CCCN)c1ccccc1 [filanesib]
Outline: (§1)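 K562 cells (2×10^6 cells/mL) were treated with 10 μM compound for 30 min, and aliquots were heated for 3 min over 48°C-58°C. Pooled aliquots were extracted in PBS with 0.5% NP-40 at 4°C, and the supernatant after 21,000xg for 90 min was measured by TMTpro 16plex LC-MS/MS with channel sums equalised. Reported thermal stability, relative to control samples and from duplicates, is a log2 fold change.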

zotarolimus = compound: CO[C@H]1C[C@@H]2CC[C@@H](C)[C@@](O)(O2)C(=O)C(=O)N2CCCC[C@H]2C(=O)O[C@H]([C@H](C)C[C@@H]2CC[C@H](n3cnnn3)[C@H](OC)C2)CC(=O)[C@H](C)/C=C(\C)[C@@H](O)[C@@H](OC)C(=O)[C@H](C)C[C@H](C)/C=C/C=C/C=C/1C [zotarolimus]
Outline: as §1

idasanutlin = compound: COc1cc(C(=O)O)ccc1NC(=O)[C@@H]1N[C@@H](CC(C)(C)C)[C@](C#N)(c2ccc(Cl)cc2F)[C@H]1c1cccc(Cl)c1F [idasanutlin]
Outline: as §1

alisertib = compound: COc1cc(Nc2ncc3c(n2)-c2ccc(Cl)cc2C(c2c(F)cccc2OC)=NC3)ccc1C(=O)O [alisertib]
Outline: as §1

gefitinib = compound: COc1cc2ncnc(Nc3ccc(F)c(Cl)c3)c2cc1OCCCN1CCOCC1 [gefitinib]
Outline: as §1

[1] = compound: COc1cccc2cc(-c3nc([C@H]4CC[C@H](C(=O)O)CC4)n4ncnc(N)c34)[nH]c12
Outline: as §1

[2] = compound: COC1=CC=C(C=C1)CN2C=CC3=C2C=C(C=C3)C(=O)NO
Outline: as §1

pictilisib = compound: CS(=O)(=O)N1CCN(Cc2cc3nc(-c4cccc5[nH]ncc45)nc(N4CCOCC4)c3s2)CC1 [pictilisib]
Outline: as §1

[3] = compound: COc1cc2nc(-c3cc(F)ccc3O)nc(N[C@@H]3CNC[C@H]3C(C)(C)O)c2cc1OC
Outline: as §1

lapatinib = compound: CS(=O)(=O)CCNCc1ccc(-c2ccc3ncnc(Nc4ccc(OCc5cccc(F)c5)c(Cl)c4)c3c2)o1 [lapatinib]
Outline: as §1

CLPTM1L (UniProt G5E9Z2)
log2 fold change (filanesib): -0.235 (inactive) | log2 fold change (zotarolimus): -0.101 (inactive) | log2 fold change (idasanutlin): -0.446 (inactive) | log2 fold change (alisertib): -0.199 (inactive) | log2 fold change (gefitinib): -0.142 (inactive) | log2 fold change [1]: 0.099 (inactive)

CASK (UniProt O14936)
log2 fold change [2]: 0.046 (inactive) | log2 fold change (idasanutlin): -0.031 (inactive)

CDK2AP2 (UniProt O75956)
Sequence of UniProt O75956 (O75956 whole entry, looked up): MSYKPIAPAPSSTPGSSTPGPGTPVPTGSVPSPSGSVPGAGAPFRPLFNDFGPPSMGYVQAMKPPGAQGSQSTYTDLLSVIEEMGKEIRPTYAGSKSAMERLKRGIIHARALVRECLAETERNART
log2 fold change [2]: 0.078 (inactive) | log2 fold change (zotarolimus): -0.022 (inactive) | log2 fold change (idasanutlin): -0.043 (inactive) | log2 fold change (alisertib): -0.019 (inactive) | log2 fold change (gefitinib): -0.009 (inactive) | log2 fold change [1]: -0.11 (inactive)

CCNDBP1 (UniProt O95273)
Sequence of UniProt O95273 (O95273 whole entry, looked up): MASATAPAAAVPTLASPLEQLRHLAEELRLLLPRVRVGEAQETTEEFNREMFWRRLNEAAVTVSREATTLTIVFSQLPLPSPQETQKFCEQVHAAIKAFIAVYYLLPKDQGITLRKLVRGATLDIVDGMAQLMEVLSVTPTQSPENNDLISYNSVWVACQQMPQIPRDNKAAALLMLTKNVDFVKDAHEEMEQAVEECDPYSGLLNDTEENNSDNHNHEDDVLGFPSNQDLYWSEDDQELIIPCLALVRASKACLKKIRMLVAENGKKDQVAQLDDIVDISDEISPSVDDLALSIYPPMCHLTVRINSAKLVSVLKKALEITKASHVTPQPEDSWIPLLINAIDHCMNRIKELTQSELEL
log2 fold change (filanesib): 0.016 (inactive) | log2 fold change (zotarolimus): -0.102 (inactive) | log2 fold change (idasanutlin): 0.063 (inactive) | log2 fold change (alisertib): -0.012 (inactive) | log2 fold change (gefitinib): -0.33 (active) | log2 fold change [1]: 0.125 (inactive) | log2 fold change (pictilisib): 0.009 (inactive)

CNRIP1 (UniProt Q96F85)
log2 fold change (alisertib): 0.075 (inactive) | log2 fold change [3]: 0.282 (inactive) | log2 fold change (gefitinib): 0.002 (inactive) | log2 fold change [1]: -0.223 (inactive) | log2 fold change (lapatinib): 0.054 (inactive)

CASP7 isoform 3 (UniProt P55210)
log2 fold change (gefitinib): 0.282 (inactive) | log2 fold change (pictilisib): 0.234 (inactive)

CD84 (UniProt Q9UIB8)
log2 fold change (filanesib): -0.009 (inactive) | log2 fold change (zotarolimus): -0.194 (inactive) | log2 fold change (idasanutlin): -0.082 (inactive)

CARD9 (UniProt Q9H257)
log2 fold change [2]: -0.062 (inactive) | log2 fold change (idasanutlin): 0.169 (inactive)

CSNK1A1 isoform 3 (UniProt P48729)
Sequence of UniProt P48729 (P48729 whole entry, looked up): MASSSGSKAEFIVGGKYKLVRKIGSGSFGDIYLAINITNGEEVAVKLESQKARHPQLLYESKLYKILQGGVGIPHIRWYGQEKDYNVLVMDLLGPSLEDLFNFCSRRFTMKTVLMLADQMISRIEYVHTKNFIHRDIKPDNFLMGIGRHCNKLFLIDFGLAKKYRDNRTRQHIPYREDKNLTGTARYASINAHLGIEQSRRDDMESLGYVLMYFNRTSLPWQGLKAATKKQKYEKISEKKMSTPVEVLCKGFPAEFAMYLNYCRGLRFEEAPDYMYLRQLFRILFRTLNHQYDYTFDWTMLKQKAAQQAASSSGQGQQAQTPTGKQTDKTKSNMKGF
log2 fold change [3]: -0.006 (inactive) | log2 fold change [1]: 0.091 (inactive) | log2 fold change (lapatinib): 0.129 (inactive)

CCDC187, A0A1W2PQX5
log2 fold change (idasanutlin): -0.051 (inactive) | log2 fold change (gefitinib): -0.312 (inactive) | log2 fold change (pictilisib): 0.191 (inactive)

CORO2A (UniProt Q92828)
Sequence of UniProt Q92828 (Q92828 whole entry, looked up): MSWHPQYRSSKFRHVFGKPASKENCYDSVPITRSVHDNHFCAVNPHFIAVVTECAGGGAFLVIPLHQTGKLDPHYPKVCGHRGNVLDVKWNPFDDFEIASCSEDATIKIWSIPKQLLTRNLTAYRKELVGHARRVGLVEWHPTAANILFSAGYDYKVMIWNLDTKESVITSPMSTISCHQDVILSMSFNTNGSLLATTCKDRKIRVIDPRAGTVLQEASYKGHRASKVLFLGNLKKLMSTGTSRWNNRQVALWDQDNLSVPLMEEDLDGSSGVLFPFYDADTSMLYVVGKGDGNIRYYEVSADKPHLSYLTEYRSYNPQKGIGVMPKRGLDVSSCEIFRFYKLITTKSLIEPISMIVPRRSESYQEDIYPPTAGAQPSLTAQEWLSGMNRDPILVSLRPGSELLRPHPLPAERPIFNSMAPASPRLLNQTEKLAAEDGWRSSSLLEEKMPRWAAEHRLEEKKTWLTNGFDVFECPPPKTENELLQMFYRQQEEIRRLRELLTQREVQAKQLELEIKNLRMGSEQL
log2 fold change (filanesib): -0.035 (inactive) | log2 fold change (zotarolimus): -0.049 (inactive) | log2 fold change (idasanutlin): -0.071 (inactive) | log2 fold change (alisertib): 0.035 (inactive) | log2 fold change [3]: -0.057 (inactive) | log2 fold change (gefitinib): -0.097 (inactive) | log2 fold change [1]: -0.02 (inactive) | log2 fold change (lapatinib): -0.011 (inactive) | log2 fold change (pictilisib): -0.11 (inactive)

CREB3L2 (UniProt Q70SY1)
log2 fold change [2]: 0.584 (inactive) | log2 fold change (zotarolimus): 0.042 (inactive) | log2 fold change (idasanutlin): 0.045 (inactive) | log2 fold change (alisertib): -0.022 (inactive) | log2 fold change (gefitinib): -0.154 (inactive) | log2 fold change [1]: 0.176 (inactive)

CNN1 (UniProt P51911)
Sequence of UniProt P51911 (P51911 whole entry, looked up): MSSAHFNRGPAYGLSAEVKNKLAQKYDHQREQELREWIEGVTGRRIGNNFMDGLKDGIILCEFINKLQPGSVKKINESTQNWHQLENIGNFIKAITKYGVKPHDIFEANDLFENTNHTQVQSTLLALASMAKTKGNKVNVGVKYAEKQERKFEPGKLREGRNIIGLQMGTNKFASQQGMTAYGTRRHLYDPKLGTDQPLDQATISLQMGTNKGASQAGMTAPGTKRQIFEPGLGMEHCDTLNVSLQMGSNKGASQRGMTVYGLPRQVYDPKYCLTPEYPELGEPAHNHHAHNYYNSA
log2 fold change (filanesib): -0.051 (inactive) | log2 fold change (zotarolimus): 0.047 (inactive) | log2 fold change (idasanutlin): -0.048 (inactive) | log2 fold change (alisertib): -0.055 (inactive) | log2 fold change [3]: 0.182 (inactive) | log2 fold change (gefitinib): -0.14 (inactive) | log2 fold change [1]: 0.059 (inactive) | log2 fold change (lapatinib): -0.068 (inactive) | log2 fold change (pictilisib): 0.172 (inactive)

CEBPZOS (UniProt A8MTT3)
Sequence of UniProt A8MTT3 (A8MTT3 whole entry, looked up): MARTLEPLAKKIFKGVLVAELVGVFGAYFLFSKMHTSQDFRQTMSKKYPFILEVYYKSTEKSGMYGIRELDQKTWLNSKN
log2 fold change [2]: 0.111 (inactive) | log2 fold change (idasanutlin): -0.021 (inactive) | log2 fold change (alisertib): -0.014 (inactive) | log2 fold change [3]: -0.085 (inactive) | log2 fold change (gefitinib): 0.004 (inactive) | log2 fold change [1]: 0.098 (inactive) | log2 fold change (lapatinib): -0.037 (inactive) | log2 fold change (pictilisib): -0.045 (inactive)

CRMP1 isoform 2 (UniProt Q14194)
Sequence of UniProt Q14194 (Q14194 whole entry, looked up): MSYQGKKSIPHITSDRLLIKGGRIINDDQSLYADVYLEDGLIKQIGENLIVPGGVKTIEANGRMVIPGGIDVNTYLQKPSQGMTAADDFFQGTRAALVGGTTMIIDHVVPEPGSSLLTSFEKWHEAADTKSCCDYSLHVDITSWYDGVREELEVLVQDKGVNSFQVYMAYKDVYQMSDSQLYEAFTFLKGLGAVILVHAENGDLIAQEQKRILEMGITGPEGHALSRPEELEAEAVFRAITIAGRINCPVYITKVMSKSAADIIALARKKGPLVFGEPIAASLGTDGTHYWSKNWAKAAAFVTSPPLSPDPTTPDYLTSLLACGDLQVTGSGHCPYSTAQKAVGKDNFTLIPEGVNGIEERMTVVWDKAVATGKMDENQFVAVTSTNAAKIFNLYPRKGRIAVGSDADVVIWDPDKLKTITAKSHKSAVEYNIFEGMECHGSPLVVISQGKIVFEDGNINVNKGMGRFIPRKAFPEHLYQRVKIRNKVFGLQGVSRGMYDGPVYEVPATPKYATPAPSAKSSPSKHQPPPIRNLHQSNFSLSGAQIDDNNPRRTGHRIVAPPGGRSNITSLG
log2 fold change (filanesib): 0.067 (inactive) | log2 fold change (zotarolimus): -0.045 (inactive) | log2 fold change (idasanutlin): 0.172 (inactive) | log2 fold change (gefitinib): -0.407 (inactive) | log2 fold change (pictilisib): 0.107 (inactive)

CNN3 (UniProt Q15417)
log2 fold change (filanesib): -0.006 (inactive) | log2 fold change (zotarolimus): 0.005 (inactive) | log2 fold change (idasanutlin): -0.04 (inactive) | log2 fold change (alisertib): -0.031 (inactive) | log2 fold change [3]: 0.111 (inactive) | log2 fold change (gefitinib): 0.026 (inactive) | log2 fold change [1]: -0.026 (inactive) | log2 fold change (lapatinib): -0.032 (inactive) | log2 fold change (pictilisib): 0.04 (inactive)

CPNE5 (UniProt Q9HCH3)
log2 fold change (zotarolimus): -0.102 (inactive)

CDK19 (UniProt Q9BWU1)
Sequence of UniProt Q9BWU1 (Q9BWU1 whole entry, looked up): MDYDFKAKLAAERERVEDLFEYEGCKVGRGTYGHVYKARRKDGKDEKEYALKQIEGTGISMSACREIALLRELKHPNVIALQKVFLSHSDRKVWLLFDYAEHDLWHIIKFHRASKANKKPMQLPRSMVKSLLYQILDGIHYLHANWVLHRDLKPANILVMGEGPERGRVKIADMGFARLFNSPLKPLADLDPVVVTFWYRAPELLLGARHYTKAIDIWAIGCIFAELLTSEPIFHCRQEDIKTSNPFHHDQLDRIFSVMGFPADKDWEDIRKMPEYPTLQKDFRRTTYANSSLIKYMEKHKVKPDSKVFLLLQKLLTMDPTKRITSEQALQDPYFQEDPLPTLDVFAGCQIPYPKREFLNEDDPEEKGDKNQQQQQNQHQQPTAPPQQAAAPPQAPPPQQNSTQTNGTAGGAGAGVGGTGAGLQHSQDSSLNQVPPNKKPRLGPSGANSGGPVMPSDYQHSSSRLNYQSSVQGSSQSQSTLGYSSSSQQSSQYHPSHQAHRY
log2 fold change (filanesib): 0.154 (inactive) | log2 fold change (zotarolimus): -0.069 (inactive) | log2 fold change (idasanutlin): -0.161 (inactive) | log2 fold change (alisertib): 0.234 (inactive) | log2 fold change [3]: 0.138 (inactive) | log2 fold change (gefitinib): -0.095 (inactive) | log2 fold change [1]: -0.045 (inactive) | log2 fold change (lapatinib): -0.192 (inactive) | log2 fold change (pictilisib): 0.073 (inactive)

CRTC3 (UniProt Q6UUV7)
log2 fold change (filanesib): 0.015 (inactive) | log2 fold change (zotarolimus): -0.059 (inactive) | log2 fold change (alisertib): 0.202 (inactive) | log2 fold change [3]: -0.86 (active) | log2 fold change [1]: -0.107 (inactive) | log2 fold change (lapatinib): 0.078 (inactive)

CHPT1 (UniProt Q8WUD6)
Sequence of UniProt Q8WUD6 (Q8WUD6 whole entry, looked up): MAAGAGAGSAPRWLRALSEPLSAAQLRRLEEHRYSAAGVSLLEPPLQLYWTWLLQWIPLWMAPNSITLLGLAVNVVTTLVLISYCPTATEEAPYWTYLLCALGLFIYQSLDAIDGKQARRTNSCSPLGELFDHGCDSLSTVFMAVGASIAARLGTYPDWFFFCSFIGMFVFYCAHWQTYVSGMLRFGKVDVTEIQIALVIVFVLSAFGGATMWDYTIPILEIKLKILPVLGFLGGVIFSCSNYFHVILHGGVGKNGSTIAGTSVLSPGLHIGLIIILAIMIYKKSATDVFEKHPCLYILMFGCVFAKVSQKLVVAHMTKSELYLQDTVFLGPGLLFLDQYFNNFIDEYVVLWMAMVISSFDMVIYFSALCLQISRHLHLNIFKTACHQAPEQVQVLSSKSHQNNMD
log2 fold change (filanesib): -0.345 (inactive) | log2 fold change (zotarolimus): -0.017 (inactive) | log2 fold change (idasanutlin): -0.018 (inactive) | log2 fold change (alisertib): -0.136 (inactive) | log2 fold change [3]: -0.009 (inactive) | log2 fold change (gefitinib): 0.013 (inactive) | log2 fold change [1]: -0.015 (inactive) | log2 fold change (lapatinib): 0.159 (inactive) | log2 fold change (pictilisib): -0.096 (inactive)

CD68 (UniProt P34810)
Sequence of UniProt P34810 (P34810 whole entry, looked up): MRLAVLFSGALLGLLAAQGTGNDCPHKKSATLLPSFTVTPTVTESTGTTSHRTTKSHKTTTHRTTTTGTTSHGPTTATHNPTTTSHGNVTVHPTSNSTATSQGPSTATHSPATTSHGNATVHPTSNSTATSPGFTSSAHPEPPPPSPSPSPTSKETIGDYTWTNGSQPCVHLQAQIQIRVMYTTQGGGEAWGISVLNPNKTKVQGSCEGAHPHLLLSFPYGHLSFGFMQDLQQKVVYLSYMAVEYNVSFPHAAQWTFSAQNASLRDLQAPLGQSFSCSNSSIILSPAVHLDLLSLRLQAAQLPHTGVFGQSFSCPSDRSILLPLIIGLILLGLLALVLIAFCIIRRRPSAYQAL
log2 fold change (filanesib): 0.05 (inactive) | log2 fold change (alisertib): -0.126 (inactive) | log2 fold change [1]: -0.025 (inactive)

CNOT4 isoform 9 (UniProt O95628)
Sequence of UniProt O95628 (O95628 whole entry, looked up): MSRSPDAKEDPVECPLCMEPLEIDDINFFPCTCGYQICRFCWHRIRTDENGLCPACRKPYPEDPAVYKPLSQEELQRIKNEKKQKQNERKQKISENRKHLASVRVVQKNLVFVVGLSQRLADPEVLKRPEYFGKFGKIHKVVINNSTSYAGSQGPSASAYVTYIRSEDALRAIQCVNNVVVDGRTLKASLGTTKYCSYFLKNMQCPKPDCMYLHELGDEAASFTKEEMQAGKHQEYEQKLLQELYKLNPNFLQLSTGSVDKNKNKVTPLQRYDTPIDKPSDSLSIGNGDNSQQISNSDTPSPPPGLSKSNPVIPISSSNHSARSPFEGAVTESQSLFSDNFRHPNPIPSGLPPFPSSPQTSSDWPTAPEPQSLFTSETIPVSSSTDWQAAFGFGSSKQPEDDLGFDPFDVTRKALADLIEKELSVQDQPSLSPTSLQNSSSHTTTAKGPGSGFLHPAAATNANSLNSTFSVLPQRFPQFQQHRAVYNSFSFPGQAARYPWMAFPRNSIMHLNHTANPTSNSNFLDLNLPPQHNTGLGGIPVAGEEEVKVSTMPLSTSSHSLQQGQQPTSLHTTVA
log2 fold change [2]: -0.018 (inactive) | log2 fold change (zotarolimus): -0.373 (active) | log2 fold change (idasanutlin): -0.334 (active) | log2 fold change (alisertib): 0.018 (inactive) | log2 fold change [3]: 0.106 (inactive) | log2 fold change (gefitinib): 0.053 (inactive) | log2 fold change [1]: 0.019 (inactive) | log2 fold change (lapatinib): -0.083 (inactive) | log2 fold change (pictilisib): 0.045 (inactive)

CCND3 (UniProt P30281)
log2 fold change (zotarolimus): -0.035 (inactive) | log2 fold change (idasanutlin): -0.036 (inactive) | log2 fold change (alisertib): -0.043 (inactive) | log2 fold change [3]: -0.276 (inactive) | log2 fold change [1]: 0.012 (inactive) | log2 fold change (lapatinib): 0.083 (inactive) | log2 fold change (pictilisib): 0.03 (inactive)

CCNT2 (UniProt O60583)
Sequence of UniProt O60583 (O60583 whole entry, looked up): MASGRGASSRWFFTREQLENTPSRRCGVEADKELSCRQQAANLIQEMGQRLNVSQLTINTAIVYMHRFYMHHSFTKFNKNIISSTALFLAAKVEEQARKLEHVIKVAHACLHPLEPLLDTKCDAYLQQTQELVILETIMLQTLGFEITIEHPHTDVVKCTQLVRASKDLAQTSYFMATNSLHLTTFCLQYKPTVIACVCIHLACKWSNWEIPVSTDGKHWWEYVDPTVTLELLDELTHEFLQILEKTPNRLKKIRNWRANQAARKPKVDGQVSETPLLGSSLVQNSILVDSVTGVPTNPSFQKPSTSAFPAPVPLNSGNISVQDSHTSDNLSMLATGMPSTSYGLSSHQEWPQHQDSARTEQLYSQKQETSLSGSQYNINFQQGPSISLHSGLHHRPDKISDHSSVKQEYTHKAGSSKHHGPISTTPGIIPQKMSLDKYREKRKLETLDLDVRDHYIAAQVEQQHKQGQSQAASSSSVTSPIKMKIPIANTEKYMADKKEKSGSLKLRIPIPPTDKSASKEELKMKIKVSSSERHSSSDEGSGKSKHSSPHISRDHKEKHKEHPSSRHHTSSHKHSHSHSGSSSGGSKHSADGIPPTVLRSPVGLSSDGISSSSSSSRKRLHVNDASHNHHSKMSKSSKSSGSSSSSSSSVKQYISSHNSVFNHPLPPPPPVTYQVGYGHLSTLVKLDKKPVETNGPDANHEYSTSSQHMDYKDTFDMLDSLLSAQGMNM
log2 fold change (filanesib): 0.102 (inactive) | log2 fold change (idasanutlin): 0.143 (inactive) | log2 fold change (alisertib): 0.039 (inactive) | log2 fold change [3]: -0.291 (inactive) | log2 fold change (gefitinib): 0.163 (inactive) | log2 fold change [1]: -0.131 (inactive) | log2 fold change (lapatinib): 0.085 (inactive) | log2 fold change (pictilisib): 0.121 (inactive)

CLCN5 isoform 2 (UniProt P51795)
log2 fold change [2]: -0.011 (inactive) | log2 fold change (zotarolimus): -0.004 (inactive) | log2 fold change (gefitinib): 0.011 (inactive)

CFAP58 (UniProt Q5T655)
log2 fold change (alisertib): -0.156 (inactive) | log2 fold change [3]: 0 (inactive) | log2 fold change [1]: 0.032 (inactive) | log2 fold change (lapatinib): 0.001 (inactive) | log2 fold change (pictilisib): 0.122 (inactive)
